This is a sample that favours compounds with a hit; in the whole collection about 8.5% have one here.
GoLoco inh red – RGS12 GoLoco-Gai1 interaction inhibition | 230,000 tested, 0.44% active | Potency, µM (titrated, usually from 61.6 µM), without a hit: at the highest dose activity, negative = inhibition, hits mostly inhibitors | Gai1:RGS12 GoLoco peptide FP, rhodamine, 10 min; active means well fitted inhibition curve with a large enough effect, not every such curve was filed as active; inactive means no such curve, though single readings can be large or run the other way; further: potency means the concentration at half of the fitted maximal effect; nearly all actives have a fitted effect of over 30% in size
Target sequence (P63096 whole entry, looked up): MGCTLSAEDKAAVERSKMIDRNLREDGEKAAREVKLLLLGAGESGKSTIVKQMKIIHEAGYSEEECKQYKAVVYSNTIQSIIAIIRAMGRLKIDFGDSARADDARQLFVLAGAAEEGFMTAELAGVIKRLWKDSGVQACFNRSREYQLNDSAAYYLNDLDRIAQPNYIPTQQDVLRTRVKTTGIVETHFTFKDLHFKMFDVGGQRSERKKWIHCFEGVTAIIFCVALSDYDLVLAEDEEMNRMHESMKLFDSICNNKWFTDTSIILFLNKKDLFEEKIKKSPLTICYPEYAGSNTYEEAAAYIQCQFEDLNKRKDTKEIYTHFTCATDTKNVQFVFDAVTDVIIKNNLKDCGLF
KDM4E inh – JMJD2E (human) inhibition. B2RXH2. Potency, µM (highest dose often 57.1 µM), without a hit: at the top dose activity change, negative = inhibition, actives largely listed as inhibitors. 230,000 tested, 1.6% active. JMJD2E catalytic domain, FDH-coupled NADH fluorescence (FDH is formaldehyde dehydrogenase);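 further: potency means the concentration at half of the fitted maximal effect; 0% = wells with enzyme and -100% = buffer wells without enzyme; nearly all actives have a fitted effect of over 50% in size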
Target sequence (B2RXH2 1-337 limits assumed): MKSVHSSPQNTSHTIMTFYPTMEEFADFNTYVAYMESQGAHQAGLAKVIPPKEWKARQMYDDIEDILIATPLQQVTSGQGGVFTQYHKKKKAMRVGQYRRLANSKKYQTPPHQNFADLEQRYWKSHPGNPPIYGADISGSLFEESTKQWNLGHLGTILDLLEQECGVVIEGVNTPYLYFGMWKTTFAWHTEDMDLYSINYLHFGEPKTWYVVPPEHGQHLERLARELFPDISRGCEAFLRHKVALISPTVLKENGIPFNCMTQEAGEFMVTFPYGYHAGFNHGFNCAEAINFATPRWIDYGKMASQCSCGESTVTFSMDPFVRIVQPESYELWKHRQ
NPSR antag – antagonists of human neuropeptide S receptor cAMP signaling. AID 1461. CHO-NPSR cells, cAMP TR-FRET, antagonist mode. Potency, µM (top dose mostly 38.3 µM), for inactives: top-dose activity change, negative = inhibition, usual class: inhibitors. 220,000 tested, 1% active; further: potency means the concentration at half of the fitted maximal effect; nearly all actives have a fitted effect of over 50% in size
ALDH1A1 block – inhibitors of human aldehyde dehydrogenase 1A1 | Potency, µM (highest dose often 75.3 µM), for the others: at the top dose activity, negative = inhibition, most hits filed as inhibitors | Purified ALDH1A1, NADH fluorescence, propionaldehyde substrate | P00352 | AID 1030 | 220,000 tested, 7.3% active; active means well fitted inhibition curve with a large enough effect, not every such curve was filed as active; inconclusive means small, poorly fitted or top-dose-only effect, or another doubt; inactive means no such curve, though single readings can be large or run the other way;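 further: potency means the concentration at half of the fitted maximal effect; plate controls were no enzyme wells and a reference inhibitor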
FBPA coupling cs – counter-screen for Giardia aldolase inhibitors: coupling enzyme system. 290,000 tested, 0.67% active. activity change, negative = inhibition, % at 58.2 µM, hits read low. coupling enzyme system counterscreen, AmpLite Red fluorescence. AID 2472; in the data active means activity change below about -30%
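Coupling enzymes only (glyceraldehyde-3-phosphate) + compound, at 57.5 uM final, 10 min RT; add substrate/coupling/AmpLite Red mix, 20 min RT; fluorescence ex 525/em 598 nm. Actives flag coupling-system interference.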
Sfp inh – blocks B. subtilis Sfp PPTase activity; Q9F4F7; Biochemical Sfp PPTase activity, qHTS; Potency, µM, without a hit: largest response in the series, negative = inhibition, most hits filed as inhibitors; 310,000 tested, 3.5% active; AID 1490;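 further: the enzyme is Sfp with the accession as filed and its product quenches rhodamine fluorescence; potency means the concentration at half of the fitted maximal effect; 0% = enzyme reaction without inhibitor and -100% = no enzyme wells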
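Compounds were incubated with enzyme (final 15 nM) for 15 min at room temperature before substrate addition started the reaction. Fluorescence at 525 nm excitation, 598 nm emission was recorded immediately and after 30 minutes.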
* marks the source's active call; other numbers are inactive results; ? = inconclusive; · = not tested or not shown; ! = not confirmed by another sample; [ ] = dose if it differs, or a comment. Unless noted, the call rests on the fitted dose curve; in most records, active means well fitted curve in the direction sought with a large enough effect; inconclusive means small, poorly fitted or top-dose-only effect, or another doubt; inactive means no such curve, though single readings can be large; an effect the other way counts as inactive or inconclusive. Unless noted, on the % scale 0 is the no-effect control and ±100 the full control effect.

SMILES	GoLoco inh red	KDM4E inh	NPSR antag	ALDH1A1 block	FBPA coupling cs	Sfp inh
CCCCN1CCN=C1Nc1ccccc1	·	·	·	·	2	16%
CCOC(=O)C(=O)Nc1ccccc1C(=O)NCc1ccccc1	5%	-2%	-2%	-7%	2	16%
C=C(CCC12O[C@H](C(=O)O)[C@@](O)(C(=O)O)[C@](C(=O)O)(O1)[C@H](OC(=O)/C=C/[C@@H](C)C[C@@H](C)CC)[C@H]2O)[C@@H](OC(C)=O)[C@H](C)Cc1ccccc1	-2%	·	·	0%	7	?
N#Cc1c(SCC(=O)Nc2nncs2)sc2c(O)cc(=O)[nH]c12	·	·	·	·	3	14µM*
Clc1ccc2[nH]cc(-c3nnnn3-c3ccc4ccccc4c3)c2c1	6%	16%	-10%[46.1 µM]	9.5µM*	-10	17%
Cc1ccnc(Nc2nc(-c3ccc(O)c(O)c3)cs2)c1	·	·	·	·	-3	50µM*
c1ccc(CCc2nn3c(-c4ccncc4)nnc3s2)cc1	6%	-4%	-5%[46.1 µM]	10µM*	0	?
O=c1cnnc(N/N=C/C2CC=CCC2)[nH]1 (stereo unspecified)	-3%	-22%	6%	?	0	45µM*
COc1ccc(C2CC(c3cccs3)=NN2C(=O)c2ccco2)cc1OC (stereo unspecified)	0%	-13%	10%	·	0	-9%
COC(=O)c1ccc(C(=O)NC(=S)Nc2nc3c(s2)CC(C)CC3)cc1 (stereo unspecified)	-3%	-12%	-6%[46.1 µM]	?	16	-16%
CC1=C/C(=C\c2ccc(Br)o2)C(=O)O1	-1%	?	13%	-4%	-1	3%
O=C(Nc1ccccc1C(=O)O)c1ccccc1	-9%	-3%	-8%[46.1 µM]	-3%	5	26%
NS(=O)(=O)c1ccc(N/N=C/c2ccccc2C(=O)O)c([N+](=O)[O-])c1	15%	?	-3%	?	6	-2%
COc1ccccc1N1CCN(CCC(=O)Nc2ccc(F)cc2)CC1	·	·	·	·	1	12%
CNC(=O)CN(c1ccc(Oc2ccccc2)cc1)S(=O)(=O)c1ccc(C)cc1	·	·	·	·	·	24%
O=C(Oc1ccc(Cl)c2cccnc12)c1ccco1	-7%	7%	4µM*	-2%	-3	14%
COc1ccc(CNC(=O)c2c(C)oc3c2C(=O)c2ccccc2C3=O)cc1	5%	-13%	-4%	?	-45*	10%
COC(=O)CCCC1=CC2=CC(=O)C(C)(OC(=O)c3cccs3)C(=O)C2=CN1CCN1CCOCC1 (stereo unspecified)	-22%[14.2 µM]	-29%[11.4 µM]	9%	1%[13.5 µM]	-38*!	8%
Fc1ccc(CNC(=S)NC2CCCCCC2)cc1	4%	-6%	-24%	?	-1	16%
CN(C)C=Nc1nonc1-c1ccccc1	-18%	7%	-6%	0%	5	10%
COC(=O)c1sccc1NC(=O)CN(C)NS(=O)(=O)c1ccc([N+](=O)[O-])cc1	6%	-5%	0%[46.1 µM]	1.6µM*	1	-15%
COc1cc(C(=O)Nc2cccc3c2CCCC3)cc(OC)c1OC	·	·	·	·	1	10%
CC(C)[C@H](NC(=O)c1ccco1)C(=O)OCC(=O)N1CCc2ccccc21	-7%	8%	-10%[46.1 µM]	?	-1	19%
Cc1ccsc1C1NC(=O)c2c(sc3c2CCCC3)N1 (stereo unspecified)	-4%	?	3%[46.1 µM]	?	0	45µM*
Cc1ccc2[nH]c3c(c2c1)CN(C(=O)CN1CC(C)OC(C)C1)CC3 (stereo unspecified)	12%	-7%	-1%[46.1 µM]	11µM*	-33*	-17%
SMILES	GoLoco inh red	KDM4E inh	NPSR antag	ALDH1A1 block	FBPA coupling cs	Sfp inh
Cc1nc2sc(C(c3ccco3)N3CCC(Cc4ccccc4)CC3)c(O)n2n1 (stereo unspecified)	8%	7%	-15%[46.1 µM]	-7%	3	35µM*
COc1c2c(cc3c1C(CC(O)Cc1ccccc1)N(C)CC3)OCO2 (stereo unspecified)	·	·	·	·	-3	-3%
CCOC(=O)C1NC(=O)CC1c1ccccc1 (stereo unspecified)	-1%	5%	8%[46.1 µM]	1%	0	6%
CCOC(=O)c1cnc2c(cnn2CC)c1NN=C(C)C	-21%	?	-10%[46.1 µM]	4%	0	45µM*!
O/C(=C\c1nc2ccccc2nc1/C=C(\O)c1ccccc1)c1ccccc1	-5%	18%	-58%	5%	-48*	40µM*
CCNc1nc(NCC)n2c(SCC(=O)c3ccccc3Cl)nnc2n1	-4%	-9%	-1%	?	3	12%
COc1ccc(S(=O)(=O)NC(CC(=O)NCCc2ccccc2)c2ccco2)cc1 (stereo unspecified)	5%	1%	-4%[46.1 µM]	?	1	15%
Cc1ccc(C2(CCNCc3ccc(N(C)C)cc3)CCOC(C(C)C)C2)cc1 (stereo unspecified)	0%	14%	?	25µM*	0	14%
Cc1cccc(N(Cc2cc3ccccc3[nH]c2=O)S(C)(=O)=O)c1	-11%	4%	1%	24µM*	-13	56µM*
O=C(Nc1ccc(NC(=O)c2cccnc2Cl)cc1)c1cccc(Cl)c1	·	·	·	·	-4	11%
COC(=O)CSc1nc2ccc(NC(=O)CSc3nnnn3Cc3ccccc3)cc2s1	8%	-2%	?	4.5µM*	2	-6%
CCOc1ccc(C(=O)NN2C(=O)C3C4C=CC(O4)C3C2=O)cc1 (stereo unspecified)	-18%	5%	-5%[46.1 µM]	13µM*	2	28µM*
Cc1nc(NS(=O)(=O)c2ccccc2)sc1C(C)(C)C	-7%	0%	-2%	5µM*	2	-16%
COc1ccc(C2CC(=O)Oc3c(C(CCN4CCCC(C)C4)c4ccc(N(C)C)cc4)c(OC)cc(OC)c32)cc1 (stereo unspecified)	-6%	-12%	-41%	·	2	89µM*!
CC(C)c1cc(C(=O)NNC(=S)NCc2ccco2)c(O)c(C(C)C)c1	20%	3%	-11%	22µM*	3	16%
O=C(c1csc2c1CCCCC2)N1CCN(c2ncccn2)CC1	6%	-23%	-9%[46.1 µM]	20µM*	2	11%
O=C(CSc1nnc(SCc2cccc3ccccc23)s1)N/N=C/c1c[nH]c2ccccc12	-2%	-5%	14%	14µM*	-6	4%
COc1ccccc1-n1c(-c2ccccc2)n[nH]c1=S	7%	?	-3%	?	1	71µM*
COC(=O)[C@H]1O[C@@H](c2cc(OC)c(C)c(OC)c2OCc2ccccc2)[C@H](C)[C@H]2O[C@@]12C	3%	5%	·	-3%	1	1%
CNC(=S)Nc1cccc(C(=O)O)c1	5%	7%	13%	9%	0	56µM*
CCC(C)NC(=O)C1CCC(=O)N(c2cc(OC)c(OC)c(OC)c2)C1c1ccc(OC)cc1 (stereo unspecified)	1%	3%	4%[46.1 µM]	-4%	-1	14%
